Lassa entry inh: Lassa virus entry inhibition. Lassa virus pseudotype entry inhibition, cell reporter. Potency, µM (top dose mostly 37.9 µM), for inactives: at the top dose activity change, negative = inhibition, usual class: inhibitors. hit rate 1.2% among 300,000; calls by dose curve; tested in HEK293 cells; also: nearly all actives have a fitted effect of over 50% in size
FMDV antiviral: blocks foot and mouth disease virus; AID 1159524; FMDV antiviral cell-based qHTS; hit rate 1.2% among 410,000; Potency, µM (highest dose often 57.9 µM), for the others: at the highest dose activity change, negative = inhibition, hits mostly inhibitors; calls by dose curve; tested in HEK293T cells; also: read-out not given here; nearly all actives have a fitted effect of over 45% in size
MARV entry inh: inhibitors of Marburg virus binding or cell entry | AID 540276 | hit rate 1.8% among 300,000 | Potency, µM (series often up to 37.8 µM), for inactives: at the top dose activity change, negative = inhibition, usual class: inhibitors | Marburg virus pseudotyped entry inhibition, cell reporter; calls by dose curve; tested in HEK293 cells
HCV inh: blocks hepatitis C virus; AID 651820; Huh7.5.1 HCVcc-Cre infection, luciferase reporter, 44 h; Potency, µM (titrated, usually from 41.8 µM), without a hit: top-dose activity change, negative = inhibition, hits mostly inhibitors; hit rate 3.4% among 340,000
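Whole-lifecycle infectious HCVcc-Cre system; cells 1,000/well, compound then virus (~0.5 moi) added 4 h after plating, 44 h culture. Luciferase read 15 sec following 15 min substrate incubation, room temp.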
RE007 growth inh: less growth of the S. pombe RE007 Vpr strain; S. pombe RE007 Vpr strain, BacTiter-Glo ATP luminescence, 24 h; hit rate 0.21% among 360,000; Potency, µM (titrated, usually from 92.2 µM), inactives show at the highest dose activity change, negative = less growth, most hits filed as inhibitors; active = well fitted falling curve with a large enough effect; inconclusive = small, poorly fitted or top-dose-only effect; inactive = no such curve, though single readings can be large or run the other way; also: nearly all actives have a fitted effect of over 50% in size
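Fission yeast strain RE007, carrying one chromosomally integrated HIV-1 vpr copy, was seeded at OD 0.01 in PMG+AL medium with 23 nL pinned compound. After 24 h at 30 °C and 99% humidity, viability was read by BacTiter-Glo luminescence.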
Sm TGR inh: S. mansoni TGR enzyme inhibition; Q962Y6; purified TGR, DTNB reduction, TNB absorbance 405 nm; Potency, µM (series often up to 114 µM), without a hit: at the top dose activity change, negative = inhibition, hits mostly inhibitors; hit rate 3% among 360,000; also: nearly all actives have a fitted effect of over 60% in size
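First, TGR (20 nM dispensed) and NADPH were mixed with compound. Second, a 15 min room-temperature incubation followed. Third, further NADPH and then DTNB were added to start the reaction. Finally, TNB absorbance was monitored kinetically.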
Numbers without * were called inactive; ? = inconclusive; . = no result shown; [ ] = remark or other dose. Only some compounds are listed: those with a hit (about 7.2% of all), similar ones and a draw of the others. Unless noted, calls follow the shape of the dose curve; as a rule, active = well fitted curve in the direction sought with a large enough effect; inconclusive = small, poorly fitted or top-dose-only effect, or another doubt; inactive = no such curve, though single readings can be large; an effect the other way counts as inactive or inconclusive. % is scaled to controls: 0 for no effect and ±100 for the full control effect; potency is read from the fitted curve at half-maximal effect.

SMILES	Lassa entry inh	FMDV antiviral	MARV entry inh	HCV inh	RE007 growth inh	Sm TGR inh
COc1ccccc1-c1noc(-c2ccc(NC3CCCCC3)c([N+](=O)[O-])c2)n1	20%[46.1 µM]	44%	-1%[46.1 µM]	.	.	-15%
CCN(CC)S(=O)(=O)c1ccc(C(=O)NCCc2cc3c(OC)ccc(OC)c3[nH]c2=O)cc1	?	?	?	?	16%	-1%
COC(=O)c1c(OCc2ccccn2)cc(=O)n2c1CCN(Cc1ccc3c(c1)CCCN3C)CC2	.	-18%	.	.	.	.
O=c1c2ccccc2nc(COc2ccccc2)n1/N=C/c1ccco1	?	-20%	32%	19%	-5%	40µM*
CCN(C(=O)CSc1nc2ccccc2n1CC(=O)N(C)C1CCCCC1)c1ccccc1	?	0%	.	.	.	-1%
Cc1ccc(-c2nnc3ccccc3c2C(=O)Nc2ccccc2F)cc1	?	56%	.	.	.	0%
O=C(O)CCc1ccc(-c2ccc(Cl)cc2)n1CCC(=O)O	14%	.	6%	27%	-1%	22µM*
NC(=O)Nn1c(CCC(=O)O)ccc1-c1ccc(Cl)cc1	19%	-14%	11%[46.1 µM]	2%	-18%	-32%
CCn1c2ccccc2c2cc(NC(=O)CSc3nnc(-c4ccccc4)o3)ccc21	?	-19%	-19%	7.1µM*	-3%	3%
COc1ccc(/C(C)=N/NC2=NCCN2)cc1Cl	-12%[46.1 µM]	-19%	?	-20%	-4%	-12%
Oc1ccc(N2CCN(Cc3ccc(OCCCN4CCCCC4)cc3)CC2)cc1	7%[46.1 µM]	27%	13µM*	5%	3%	-13%
Cc1cc2oc(C(=O)Nc3ccc(S(=O)(=O)Nc4onc(C)c4C)cc3)cc(=O)c2cc1C	6%[46.1 µM]	-8%	?	.	.	-16%
O=C(c1ccco1)N1CCN(Cc2ccc(Cl)cc2)CC1	3%	-14%	-21%[46.1 µM]	17%	4%	-10%
Nc1ncnc2oc(-c3ccco3)c(-c3ccco3)c12	-14%	.	?	11µM*	3%	10µM*
O=C(c1nc2ccc(Cl)cn2c1CNCCn1ccnc1)N1CCCCCCC1	.	5%	.	-2%	-1%	-36%
COc1ccccc1Nc1nc(NCCC(C)C)nc(N)c1[N+](=O)[O-]	.	-36%	.	13µM*	27%	29%
Cc1ccc(S(=O)(=O)N2CCN(c3cc4c(cc3[N+](=O)[O-])n(C)c(=O)n4C)CC2)cc1	?	.	23µM*	?	2%	-3%
O=C(CSc1nncn2c1cc1sccc12)Nc1ccc(Br)cc1F	?	-11%	.	.	.	1%
COc1ccc(C(=O)Cn2cc[n+](C)c2)cc1	-28%	2%	-24%	11µM*	-16%	-4%
O=C(/C=C/c1ccc(O)c(O)c1)OC(Cc1ccc(O)c(O)c1)C(=O)O (configuration not stated)	.	-22%	.	10µM*	3%	35µM*
Cc1ccc(CN(C)C(=O)c2ccc3c(c2)NC(=O)CS3)o1	.	1%	.	0%	3%	10µM*
Cc1ccc(Sc2ccc(N3CCCC(C(=O)Nc4ccc(Cl)cc4)C3)nn2)cc1 (configuration not stated)	?	7%	-23%[46.1 µM]	.	.	13%
CCCCCOc1ccc(C(=O)CCN2CCOCC2)cc1	-6%	5%	?	1%	18µM*	4µM*
c1cncc(C(c2nnnn2C2CCCCC2)N2CCCCC2)c1 (configuration not stated)	0%[46.1 µM]	25%	-9%[46.1 µM]	18%	-13%	4%
O=C(c1ccco1)N(Cc1cccnc1)C(c1ccccc1)c1nc2ccccc2[nH]1 (configuration not stated)	.	7%	.	.	-19%	.
SMILES	Lassa entry inh	FMDV antiviral	MARV entry inh	HCV inh	RE007 growth inh	Sm TGR inh
NC(N)=NN=C(c1ccc(F)cc1)c1ccc(C(F)(F)F)cc1	10µM*	-29%	?	?	1%	.
O=C1CCCC2=C1C(c1cccc(O)c1)c1c(ccc3ncccc13)N2 (configuration not stated)	-3%[46.1 µM]	9%	-2%[46.1 µM]	-2%	-15%	32µM*
C[C@@H](CN1CCC(Cc2ccccc2)CC1)[C@@H](O)c1ccc(O)cc1	?	-21%	?	?	3%[18.4 µM]	1%
CCN1C=C(Cc2ccccc2C)C2=C(C1)C(c1ccccc1C)C(C#N)=C(N)O2 (configuration not stated)	-22%	?	?	-22%	4%	45µM*
Cc1ccc(S(=O)(=O)Nc2cc3c(cc2Cl)n(C)c(=O)c(=O)n3C)cc1	6%[46.1 µM]	18%	1%[46.1 µM]	.	.	3%
COc1ccc(N2C(=O)CC(NCCNc3ccc([N+](=O)[O-])cn3)C2=O)cc1 (configuration not stated)	23%	-7%	-3%	2%	-4%	14µM*
CCOC(=O)CSc1nc2c(c(-c3ccc(C)o3)c1C#N)CCCC2	-4%	-2%	19%	?	-14%	45µM*
Cc1ccccc1OCC(O)CNC1CCC(NCC(O)COc2ccccc2C)CC1 (configuration not stated)	?	?	1.1µM*	?	58%	-32%
COc1ccc(C2=NC(c3ccccc3)CO2)cc1 (configuration not stated)	?	.	?	-6%[8.37 µM]	.	0%
COC(=O)c1c(NC(=O)c2nc(SC)ncc2Cl)sc2c1CCCC2	25%[46.1 µM]	8%	24%[46.1 µM]	.	.	14%
COc1ccc2oc(C(=O)Nc3ccc(S(=O)(=O)N(C)C4CCN(C)CC4)cc3)c(C)c2c1	.	?	.	11µM*	10%	-2%
CSc1ncccc1C(=O)NCC1Cc2cc(-c3cnccn3)ccc2O1 (configuration not stated)	.	-8%	.	.	.	.
O=C(NCc1nnc2n1CCN(Cc1ccc(C(F)(F)F)cc1)CC2)c1cccc(F)c1	.	-12%	.	.	.	.
C=C(C)c1cccc(C(C)(C)NC(=O)NCc2ccc(OC)c(OC)c2)c1	0%	-16%	?	11µM*	-4%	-18%
COc1ccc(N2C(=O)C(Cl)=C(Nc3c(C)n(C)n(-c4ccccc4)c3=O)C2=O)cc1	-23%	.	2%	-3%	-3%	0.89µM*
COc1ccc2c(c1)c1c(c(=O)n(-c3ccc(F)c(Cl)c3)c(=O)n1CC(N)=O)n2C	1%[46.1 µM]	-13%	.	.	.	0%
COc1ccc(C(=O)OCCc2cc3ccccc3c(=O)o2)cc1	.	7%	.	?	-10%	?
Nc1ccc(Cl)cc1/C(=N\O)c1ccccc1	.	.	-22%	.	.	.
CC(C)c1nc(N2CCN(C(=O)c3ccccc3)CC2)c(C#N)c2c1COC(C)(C)C2	?	-25%	12µM*	?	43%	11%
